The source of these data is PubChem BioAssay (EPA / NIEHS).

Assay [1] in a line: ATG_CRE_CIS: Attagene CIS-FACTORIAL HepG2 Assay for human cAMP Responsive Element (CRE) binding protein 3 (AID 2282926). The following applies: HepG2 CRE cis-reporter, Attagene multiplexed mRNA; actives raise or lower the signal. The method, boiled down:
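We dosed HepG2 cells bearing multiple cis-promoter reporter units for 24 h and measured reporter mRNA by RT-PCR with capillary electrophoresis detection. Bidirectional concentration-response fitting used DMSO as negative control.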

Assay [2] concerns the target CCAAT/enhancer-binding protein beta (Homo sapiens) (UniProt P17676). Description: ATG_C_EBP_CIS: Attagene CIS-FACTORIAL HepG2 Assay for human CCAAT/Enhancer Binding Protein (C/EBP) beta (AID 2282927). Conditions: HepG2 Attagene cis-factorial transcription factor reporter; actives raise or lower the signal. A digest of the protocol: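 HepG2, transient MRTU transfection, 24 h treatment. RT-PCR plus CE fluorescence; DMSO negative control, bidirectional fit.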

Assay [3] can be described thus: ATG_CMV_CIS: Attagene CIS-FACTORIAL HepG2 Assay for human CMV (Internal Marker) (AID 2282928).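 Further: endpoint acts as a background internal control marker rather than a target.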 The following applies: HepG2 CMV promoter reporter, transcription factor profiling; actives raise or lower the signal. A digest of the protocol:
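After transient transfection of HepG2 with reporter transcription units driven by cis-regulatory promoters, cells receive test chemical for 24 h. Labeled reporter amplicons, digested with HpaI, are sized and quantified by capillary electrophoresis against DMSO.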

Assay [4] in a line: ATG_DR4_LXR_CIS: Attagene CIS-FACTORIAL HepG2 Assay for human Liver X Receptor (LXR), DR4 submotif (AID 2282929). The following applies: HepG2 Attagene DR4 cis-reporter, mRNA transcription; actives raise or lower the signal. The method, boiled down: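 Endogenous factor activity at a DR4 cis-element is read as reporter mRNA in transiently transfected HepG2 cells. Exposure lasts 24 h; transcripts are amplified, fluorescently labelled and sized by capillary electrophoresis, with DMSO as baseline.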

The target in assay [5] is Aryl hydrocarbon receptor (Homo sapiens) (UniProt P35869). The experiment in a line: ATG_Ahr_CIS: Attagene CIS-FACTORIAL HepG2 Assay for human Aryl Hydrocarbon Receptor (Ahr) (AID 2282930). Conditions: HepG2 AhR cis-factorial reporter transcription; actives raise or lower the signal. A digest of the protocol:
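Endogenous factor activity is tracked through cis-promoter reporter units transfected into HepG2 cells. Transcript levels at 24 h are read by fluorescent RT-PCR and capillary electrophoresis, with activity in either direction scored relative to DMSO.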

A short description of assay [6]: ATG_AP_1_CIS: Attagene CIS-FACTORIAL HepG2 Assay for human Activator Protein 1 (AP-1) (AID 2282931). Conditions: HepG2 Attagene cis-factorial AP-1 reporter mRNA; actives raise or lower the signal. The method, boiled down: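 Fluorescence of labelled PCR fragments separated by capillary electrophoresis gives reporter mRNA levels. HepG2 with transfected cis-regulated reporter units, 24 h exposure; DMSO serves as baseline for bidirectional curve fits.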

A short description of assay [7]: ATG_AP_2_CIS: Attagene CIS-FACTORIAL HepG2 Assay for human Activator Protein 2 (AP-2) (AID 2282932). The following applies: HepG2 AP-2 cis-reporter, Attagene transcription factor profiling; actives raise or lower the signal. A digest of the protocol:
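Multiplexed mRNA reporter assay in HepG2: cis-regulated units report endogenous factor activity after 24 h treatment. Fluorescence from capillary electrophoresis of RT-PCR products gives the signal, with DMSO as baseline.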

Assay [8] can be described thus: ATG_BRE_CIS: Attagene CIS-FACTORIAL HepG2 Assay for human Bone Morphogenetic Protein (BMP) Response Element (BRE) (AID 2282933). The following applies: HepG2 BMP response element reporter, Attagene transcription factor profiling; actives raise or lower the signal. The method, boiled down: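 Endogenous transcription factor activity read in transiently transfected HepG2 cells after 24 h chemical exposure. Bidirectional curve fitting against DMSO; readout is reporter transcript level by RT-PCR with capillary electrophoresis of labelled products.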

Assay [9] deals with Transcription factor E2F1 (Homo sapiens) (UniProt Q01094). The experiment in a line: ATG_E2F_CIS: Attagene CIS-FACTORIAL HepG2 Assay for human E2F Transcription Factor 1 (AID 2282935). Conditions: HepG2 Attagene cis-reporter, E2F reporter RNA transcripts; actives raise or lower the signal. A digest of the protocol: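 Measures reporter transcript levels via RT-PCR with capillary electrophoresis detection in HepG2 cells harboring cis-regulated reporter units; 24 h post-dose; bidirectional curve fitting with DMSO as baseline.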

Active and inactive are the calls of the source. How the source made its calls: active means hit-call score of the fitted dose curve at least 0.9, where 1 is the maximum; inactive means score below 0.9.

Chain of CCAAT/enhancer-binding protein beta (Homo sapiens) (P17676 whole entry, looked up): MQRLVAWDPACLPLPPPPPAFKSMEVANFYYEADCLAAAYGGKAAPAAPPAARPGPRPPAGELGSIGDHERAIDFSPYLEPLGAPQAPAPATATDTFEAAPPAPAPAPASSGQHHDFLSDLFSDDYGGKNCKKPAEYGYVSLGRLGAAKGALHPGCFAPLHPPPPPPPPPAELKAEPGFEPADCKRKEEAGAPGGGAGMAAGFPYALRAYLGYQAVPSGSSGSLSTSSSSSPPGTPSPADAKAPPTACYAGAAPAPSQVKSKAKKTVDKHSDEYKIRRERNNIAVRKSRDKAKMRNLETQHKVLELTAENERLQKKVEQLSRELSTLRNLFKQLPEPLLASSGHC
Chain of Aryl hydrocarbon receptor (Homo sapiens) (P35869 whole entry, looked up): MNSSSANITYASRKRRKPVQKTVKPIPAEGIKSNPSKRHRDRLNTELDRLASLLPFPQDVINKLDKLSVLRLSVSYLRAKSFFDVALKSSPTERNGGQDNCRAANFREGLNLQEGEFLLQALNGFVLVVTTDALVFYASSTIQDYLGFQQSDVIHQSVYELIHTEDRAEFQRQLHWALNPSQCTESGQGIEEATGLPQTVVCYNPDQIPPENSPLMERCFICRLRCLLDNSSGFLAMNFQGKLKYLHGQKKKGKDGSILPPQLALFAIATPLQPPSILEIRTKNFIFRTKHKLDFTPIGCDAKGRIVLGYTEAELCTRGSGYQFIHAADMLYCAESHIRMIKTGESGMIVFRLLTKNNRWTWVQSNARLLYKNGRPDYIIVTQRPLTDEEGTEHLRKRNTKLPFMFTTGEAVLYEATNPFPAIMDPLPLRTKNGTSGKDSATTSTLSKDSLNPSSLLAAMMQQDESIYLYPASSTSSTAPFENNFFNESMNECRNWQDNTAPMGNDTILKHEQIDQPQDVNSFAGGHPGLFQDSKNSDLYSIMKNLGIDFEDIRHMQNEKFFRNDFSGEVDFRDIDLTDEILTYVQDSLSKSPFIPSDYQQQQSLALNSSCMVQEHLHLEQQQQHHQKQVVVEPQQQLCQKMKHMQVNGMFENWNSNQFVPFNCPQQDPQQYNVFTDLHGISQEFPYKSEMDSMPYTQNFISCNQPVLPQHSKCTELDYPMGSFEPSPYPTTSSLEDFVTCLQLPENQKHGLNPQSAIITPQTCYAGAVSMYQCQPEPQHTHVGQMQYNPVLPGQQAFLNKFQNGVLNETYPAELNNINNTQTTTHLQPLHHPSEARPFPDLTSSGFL
Chain of Transcription factor E2F1 (Homo sapiens) (Q01094 whole entry, looked up): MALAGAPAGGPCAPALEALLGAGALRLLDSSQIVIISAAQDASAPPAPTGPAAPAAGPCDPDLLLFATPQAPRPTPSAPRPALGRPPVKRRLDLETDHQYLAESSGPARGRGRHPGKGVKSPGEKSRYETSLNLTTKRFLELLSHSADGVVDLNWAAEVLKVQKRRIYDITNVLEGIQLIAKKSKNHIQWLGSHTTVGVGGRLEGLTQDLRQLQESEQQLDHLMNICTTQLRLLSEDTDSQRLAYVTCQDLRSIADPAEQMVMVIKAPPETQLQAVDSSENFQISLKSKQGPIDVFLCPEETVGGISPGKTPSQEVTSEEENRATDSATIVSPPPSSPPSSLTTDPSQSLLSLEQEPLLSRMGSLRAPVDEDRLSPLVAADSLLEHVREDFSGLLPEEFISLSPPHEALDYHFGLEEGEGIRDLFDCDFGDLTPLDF

As for `CC(C)(C#N)c1cc(Cn2cncn2)cc(C(C)(C)C#N)c1`, the molecule was called inactive in [1], in assay [2], in assay [3], in assay [4], in assay [5] and in assay [6]. In addition, the result in assay [7], in assay [8] and in assay [9] was inactive.
Regarding `CCCC(=O)C(C)=O`, the call in assay [1], in [2], in assay [3], in assay [4], in [5] and in [6] was inactive. The molecule was classed as inactive in assay [7], in [8] and in [9].
Consider `C=C(C)C(=O)NCCCN(C)C`, for which the molecule was classed as inactive in [1], in assay [2], in assay [3], in assay [4], in assay [5] and in [6]. Further, the molecule was called inactive in [7], in assay [8] and in assay [9].
Regarding `O=Cc1ccc(F)cc1`, the result in assay [1], in assay [2], in assay [3], in assay [4], in assay [5] and in [6] was inactive. In addition, the molecule was called inactive in assay [7], in assay [8] and in assay [9].
Turning to `CC(CC(C)(C)C)CC(C)(C)CC(C)(C)C` (stereo not drawn), the call in [1], in assay [2], in assay [3], in assay [4], in [5] and in assay [6] was inactive. The outcome in [7], in assay [8] and in assay [9] was inactive.
As usually defined, the AC50 is the concentration at which the activity in the assay is half-maximal. Consider `CC(C)(C)c1n[nH]c(=S)n(N)c1=O`, for which the molecule was called inactive in assay [1], in assay [2], in [3], in assay [4], in assay [6] and in assay [7]. Besides, the molecule was classed as inactive in assay [8] and in assay [9]. Also, the AC50 in [5] was 23.9 µM (active).
For `C=CC(=O)OCC(O)COc1ccccc1` (stereo not drawn), the molecule was classed as inactive in [1], in [2], in assay [3], in [5], in assay [6] and in [9]. Besides, the concentration at half-maximal activity (AC50) in [4] is 32 µM (active); in [7] it was 26.8 µM (active); in [8], 82.8 µM (active).
For `O=C(O)c1ccc([N+](=O)[O-])cc1`, the molecule was classed as inactive in assay [1], in assay [2], in [3], in [4], in assay [5] and in [6]. Besides, the outcome in assay [7], in assay [8] and in assay [9] was inactive.
As to `Cc1ccc2sc3cccc(C)c3c2c1`, the molecule was classed as inactive in assay [1], in [2], in [3], in [4], in assay [5] and in assay [6]. The result in assay [7], in [8] and in assay [9] was inactive.
For the molecule `CC(=O)Nc1ccc(C)cc1C`, the result in assay [1], in assay [2], in [3], in [4], in [5] and in [6] was inactive. Also, the outcome in assay [7], in assay [8] and in assay [9] was inactive.
Turning to `CC(O)C(C)O` (stereo not drawn), the result in [1], in assay [2], in [3], in [4], in assay [5] and in [6] was inactive. Besides, the molecule was called inactive in assay [7], in assay [8] and in [9].
Consider `CNC(=O)Oc1ccc2c(c1)[C@]1(C)CCN(C)[C@@H]1N2C`, for which the result in assay [1], in assay [2], in assay [3], in assay [4], in assay [5] and in [6] was inactive. For the same molecule, the outcome in [7], in assay [8] and in assay [9] was inactive.
Consider `C[C@H]1C[C@H]2[C@@H]3CCC4=CC(=O)C=C[C@]4(C)[C@@]3(F)[C@@H](O)C[C@]2(C)[C@@]1(O)C(=O)COP(=O)(O)O`, for which the molecule was called inactive in [1], in assay [2], in assay [3], in assay [4], in assay [5] and in [6]. Besides, the molecule was called inactive in assay [7], in [8] and in assay [9].
With `O=CCCc1ccccc1`, the call in assay [1], in [2], in [3], in assay [4], in assay [5] and in [6] was inactive. Besides, the molecule was called inactive in assay [7], in [8] and in assay [9].
In the case of `C=COCCOCCOCCOC=C`, the result in assay [1], in assay [2], in [3], in assay [4], in assay [5] and in [6] was inactive. Further, the result in assay [7], in assay [8] and in [9] was inactive.
With `Nc1ccc(S(=O)(=O)O)c(N)c1`, the molecule was called inactive in [1], in assay [2], in [3], in assay [4], in assay [5] and in [6]. Further, the molecule was classed as inactive in [7], in assay [8] and in assay [9].
Take `C=C(C)C(=O)Nc1ccc(Cl)c(Cl)c1`: the call in [1], in [2], in assay [3], in assay [4], in [6] and in assay [7] was inactive. For the same molecule, the call in [9] was inactive. Besides, the AC50 was 14.9 µM (active) in [5] and 79.9 µM (active) in assay [8].
Take `Nc1ccc(S(N)(=O)=O)cc1`: the result in assay [1], in [2], in assay [3], in [4], in [5] and in [6] was inactive. In addition, the molecule was classed as inactive in assay [7], in [8] and in [9].
`O=C1c2ccccc2C(=O)N1SC1CCCCC1`: the call in assay [1], in assay [2], in assay [3] and in assay [9] was inactive. The AC50 in assay [4] was 170 µM (active); in assay [5] it was 26.9 µM (active); in [6], 84.5 µM (active); in [7], 129 µM (active); in [8] it was 75.1 µM (active).
Regarding `C=C(C)C(=O)OCc1ccccc1`, the result in [1], in assay [2], in assay [3], in assay [4], in [5] and in assay [6] was inactive. The call in assay [7], in [8] and in assay [9] was inactive.
For the molecule `Cc1cc(C2(c3cc(C)c(O)cc3C)OS(=O)(=O)c3ccccc32)c(C)cc1O`, the result in assay [1], in [2], in assay [3], in assay [4], in [6] and in assay [7] was inactive. Moreover, the call in assay [8] and in assay [9] was inactive. Besides, in assay [5], the AC50 is 44.5 µM (active).
As to `CC(C)(C)NC(N)=O`, the molecule was called inactive in assay [1], in [2], in assay [3], in assay [4], in [5] and in [6]. Also, the call in [7], in [8] and in assay [9] was inactive.
Consider `OCCCCCO`, for which the outcome in [1], in [2], in [3], in assay [4], in assay [5] and in [6] was inactive. The molecule was called inactive in assay [7], in [8] and in assay [9].
Turning to `CC(C)c1cccc(O)c1`, the molecule was called inactive in assay [1], in [2], in assay [3], in [4], in [5] and in assay [6]. Also, the molecule was called inactive in [7], in assay [8] and in assay [9].
`COc1ccc(O)cc1`: the outcome in [1], in assay [2], in assay [3], in assay [4], in assay [5] and in assay [6] was inactive. The molecule was called inactive in assay [7], in assay [8] and in [9].
As to `CCCCC/C=C/C=C/C=O`, the outcome in assay [1], in assay [2], in [3], in assay [5], in [6] and in assay [7] was inactive. Besides, the result in assay [8] and in assay [9] was inactive. In addition, the half-maximal activity concentration (AC50) in [4] is 167 µM (active).
Turning to `CCCCCCCCC`, the result in assay [1], in assay [2], in assay [3], in assay [4], in assay [5] and in [6] was inactive. In addition, the call in assay [7], in [8] and in assay [9] was inactive.
